The results in this text go back to PubChem BioAssay (NCI).

Molecules are shown by their SMILES. Compounds without any hit were thinned out: in the full panel of roughly 83,000, 20% have a hit.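 Percent growth is the endpoint: 0 to 100 indicates growth inhibition (40 means 60% inhibition), 0 means no net growth, and negative values indicate cell death.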 Unmarked numbers belong to inactive results. The source made the active and inactive calls. Rule for the calls: active = growth percent below 10; inactive = the rest.

Some test systems named below: T-47D breast; BT-549 breast; MDA-MB-435 melanoma; SW-620 colon; MCF7 breast; HCT-116 colon; HCC-2998 colon; KM12 colon.
Assay in all cases: NCI-60 one-dose screen, 48 h (100 = growth as untreated, 0 = no growth, -100 = all killed)
Details in all cases: 10 µM unless noted

As for `O=C(OCCCCOC(=O)n1cnc2ccccc21)n1cnc2ccccc21`, the growth with T-47D breast was 92.2%; in the assay on BT-549 breast, 104%; in the assay on MDA-MB-435 melanoma it was 103%; in the assay on SW-620 colon it was 106%; in the assay on MCF7 breast it was 96.7%; with HCT-116 colon, 102%. Also, the values for the growth in the assay with HCC-2998 colon and with KM12 colon were 111% and 104%, respectively.

As for `CCN(C(=O)c1cc2ccccc2[nH]1)[C@H]1CCC[C@@H](NCc2ccc(OC)cc2)C1`, the growth in the assay on T-47D breast is 82.7%; in the assay on BT-549 breast, 102%; in the assay with MDA-MB-435 melanoma it was 93.1%; in the assay on SW-620 colon, 91.2%; with MCF7 breast, 84%; with HCT-116 colon it was 92.1%. For the same compound, the growth in the assay with HCC-2998 colon was 78.3%; in the assay on KM12 colon, 90.4%.

Regarding `COc1cc(NCCCN=C(N)NC(N)=NC(C)C)c2ncccc2c1`, the growth in the assay on T-47D breast is -2.75% (active); with BT-549 breast, 65.1%; in the assay with MDA-MB-435 melanoma it was 96.9%; with SW-620 colon, 86.6%; in the assay on MCF7 breast, -52.9% (active); in the assay with HCT-116 colon, 17.3%. The growth is 55.8% in the assay on HCC-2998 colon and 30.6% in the assay with KM12 colon.

`CCCC1OC(c2ccc(C(C)C)cc2)OCC1CC` (stereo not drawn): the growth is 85.7% in the assay on T-47D breast; 102% with BT-549 breast; 105% with MDA-MB-435 melanoma; 112% in the assay on SW-620 colon; 94.7% in the assay with MCF7 breast; 93.9% with HCT-116 colon. For the same compound, the growth in the assay with HCC-2998 colon was 103%; in the assay with KM12 colon, 107%.

As to `Cn1cc(C=O)c2ccccc21`, the growth in the assay with T-47D breast is 102%; in the assay on BT-549 breast it was 106%; in the assay on MDA-MB-435 melanoma, 106%; in the assay on SW-620 colon it was 95.1%; in the assay on MCF7 breast, 99.3%; with HCT-116 colon it was 102%. The growth in the assay with HCC-2998 colon is 100%; in the assay on KM12 colon, 102%.

In the case of `CC(C(=O)n1cc(-c2ccccc2)c(-c2ccccc2)c1)c1ccccc1` (stereo not drawn), the growth in the assay on T-47D breast is 93.4%; with BT-549 breast, 117%; in the assay with MDA-MB-435 melanoma, 104%; in the assay on SW-620 colon it was 111%; in the assay on MCF7 breast, 100%; with HCT-116 colon, 99.8%. In addition, the growth in the assay with HCC-2998 colon was 104%; with KM12 colon, 105%.

Regarding `C[C@]12CC[C@@H]3c4cc(O)c(O)cc4CC[C@H]3[C@@H]1CC[C@@H]2O`, the growth is 30.4% in the assay with T-47D breast; 37.7% in the assay with BT-549 breast; -45% (active) with MDA-MB-435 melanoma; 30.7% with SW-620 colon; 17.8% in the assay on MCF7 breast; 37.9% in the assay on HCT-116 colon. Moreover, the figures for the growth in the assay on HCC-2998 colon and in the assay on KM12 colon were 91.4% and 74.5%, respectively.

Consider `NC(=O)c1cccc(N2Cc3ccccc3OC3=C2C(=O)c2c(O)ccc(O)c2C3=O)c1`, for which the growth is -36.9% (active) in the assay with T-47D breast; -56.8% (active) with BT-549 breast; -27.3% (active) with MDA-MB-435 melanoma; -66.6% (active) in the assay with SW-620 colon; -22.3% (active) in the assay with MCF7 breast; -69.1% (active) in the assay with HCT-116 colon. For the same compound, the growth with HCC-2998 colon is -21.1% (active); with KM12 colon it was -48.9% (active).

Turning to `COC1=CC(c2ccc[nH]2)=N/C1=C\c1[nH]c(C)c(C(=O)CCC(=O)Oc2ccc3c(c2)CCC2C3CC[C@]3(C)[C@@H](O)CC[C@@H]23)c1C` (stereo partly drawn), the growth with T-47D breast is 20.5%; with BT-549 breast, 27%; in the assay on MDA-MB-435 melanoma, 11.9%; in the assay on SW-620 colon it was -51.1% (active); in the assay on MCF7 breast, 13.6%; with HCT-116 colon, -84.2% (active). Also, the growth with HCC-2998 colon was 9.51% (active); in the assay on KM12 colon, 3.48% (active).

As for `Nc1c(C(=O)Nc2cccc(C(F)(F)F)c2)sc2nc3c(cc12)C(O)CCC3` (stereo not drawn), the growth in the assay with T-47D breast is 17%; in the assay with BT-549 breast, 52.9%; in the assay on MDA-MB-435 melanoma, -16.7% (active); with SW-620 colon it was 33.1%; with MCF7 breast, 10.2%; in the assay on HCT-116 colon, 35.2%. Moreover, the growth in the assay on HCC-2998 colon was 78.8%; in the assay on KM12 colon, 18.1%.

For the compound `C=C1C(=O)O[C@H]2[C@H]1CC/C(COC(=O)NCc1cc(OC)c(OC)c(OC)c1)=C\CC[C@@]1(C)O[C@@H]21`, the growth was 34% in the assay on T-47D breast; 55.1% in the assay with BT-549 breast; 62.8% with MDA-MB-435 melanoma; 15.6% with SW-620 colon; 17% in the assay with MCF7 breast; 18.7% with HCT-116 colon. Further, the growth with HCC-2998 colon was 101%; in the assay with KM12 colon it was 92%.

Consider `CC(C)N(Cc1ccc(CN(C(=O)CCl)C(C)C)cc1)C(=O)CCl`, for which the growth in the assay on T-47D breast was -14.8% (active); in the assay on BT-549 breast it was 18.6%; in the assay with MDA-MB-435 melanoma, 27.2%; with SW-620 colon, 2.78% (active); in the assay on MCF7 breast, 23.8%; in the assay on HCT-116 colon it was -67.4% (active). For the same compound, the growth in the assay with HCC-2998 colon was 93.8%; in the assay on KM12 colon it was 41.1%.

For the compound `COc1ccc(/C(=N\O)c2cc(OC)c(OC)c(OC)c2)c(OC)c1N`, the growth in the assay on T-47D breast is 45.1%; in the assay on BT-549 breast it was 2.29% (active); in the assay on MDA-MB-435 melanoma it was -66.3% (active); in the assay with SW-620 colon it was 23.4%; in the assay on MCF7 breast, 15.6%; in the assay on HCT-116 colon, 7.66% (active). Further, the figures for the growth in the assay on HCC-2998 colon and in the assay on KM12 colon were 35.7% and 11.7%, respectively.

Turning to `C=CCN=C1NC(=O)/C(=C/c2cc(C(C)(C)C)c(O)c(C(C)(C)C)c2)S1`, the growth in the assay with T-47D breast was 47.1%; in the assay with BT-549 breast, 55.6%; in the assay with MDA-MB-435 melanoma it was -2.99% (active); with SW-620 colon it was 63.5%; with MCF7 breast, 43.8%; in the assay with HCT-116 colon, 46.4%. Moreover, the results for the growth in the assay with HCC-2998 colon and in the assay on KM12 colon were 89.8% and 61.4%, respectively.

In the case of `COc1ccc(NC(=O)CSc2nc3ccccc3c(=O)n2-c2ccccc2C(F)(F)F)c(OC)c1OC`, the growth with T-47D breast was 95.1%; in the assay on BT-549 breast it was 99.8%; in the assay with MDA-MB-435 melanoma it was 107%; in the assay on SW-620 colon it was 95.3%; in the assay with MCF7 breast it was 97.8%; with HCT-116 colon it was 98.3%. For the same compound, the growth is 118% with HCC-2998 colon and 101% in the assay with KM12 colon.

For the compound `COc1cccc(/C=C/c2c(C(=O)O)cccc2[N+](=O)[O-])c1OC`, the growth in the assay on T-47D breast is 91.2%; with BT-549 breast it was 107%; in the assay with MDA-MB-435 melanoma, 101%; in the assay on SW-620 colon, 99.7%; with MCF7 breast, 95.8%; with HCT-116 colon it was 97.9%. Moreover, the growth was 104% in the assay on HCC-2998 colon and 96.8% in the assay with KM12 colon.
